# PubChem BioAssay (Tox21)
# Results filed as inconclusive are left out. Where a call stands in place of a potency, no number is given. Active and inactive are the calls of the source. Calls follow the shape of the dose curve; as a rule, active = well fitted cell-killing curve with a large enough effect in the repeat runs; inconclusive = weak or mixed curves, or effect the other way; inactive = flat fitted curve, though single readings scatter.
# Experiment: cAMP Responsive Elements (CRE) small molecule antagonists, cell-based qHTS assay: qHTS cell viability counter screen (AID 2060913); also: nearly all actives have a fitted effect of over 40% in size
# Conditions: CRE-bla HEK293T viability, CellTiter-Glo luminescence, 5 h; series mostly up to 92.4 µM
# Excerpt: U.S. Tox21 Program National Center for Advancing Translational Sciences [NCATS] Division of Preclinical Innovation [DPI] U.S. Environmental Protection Agency [EPA] National Institutes of Environmental Health Sciences [NIEHS] National Toxicology Program [NTP] U.S. Food and Drug Administration [FDA] Tox21 Assay Overview: CREB (cyclic-AMP Responsive Element Binding Protein) is a cellular transcription factor. It binds to certain DNA sequences called cAMP Responsive Elements (CRE) and regulates the transcription of the genes. […] This cell line can be used to find agonists/antagonists of the cyclic AMP signaling pathway. The activation of the report gene under culture conditions can be detected by fluorescence intensity. This cell line has been used to screen the Tox21 10K compound library to identify agonists that induce oxidative stress. The cytotoxicity of the Tox21 compound library against the CRE-bla cell line was tested in parallel by measuring the cell viability using CellTiter-Glo assay (Promega, Madison, WI) in the same wells.
# Tox21 Assay Protocol Summary: CRE-bla Hek 293T cells were suspended in assay medium (DMEM containing 10% dialyzed FBS, 0.1 mM NEAA, 1 mM sodium pyruvate and 25 mM HEPES) and dispensed at 2,000 cells/4 uL /well into 1536-well black wall/clear bottom plates using a Multidrop Combi (ThermoFisher Scientific, Waltham, MA) dispenser. After the assay plates were incubated at 37 C/5% CO2 for 18 hrs, 23 nL of compounds dissolved in DMSO, positive controls or DMSO only was transferred to the assay plate by a pintool workstation (Kalypsys, San Diego, CA), followed by addition of 1 uL of 1.25uM NKH477 (0.25 uM as final concentration) in assay medium using a Flying Reagent Dispenser (Aurora Discovery, San Diego, CA). The plates were incubated at 37 C and 5% CO2 for 3 hrs. Then 1 uL of LiveBLAzer B/G FRET substrate (Invitrogen, Carlsbad, CA) was added to each well using Bioraptr Flying Reagent Dispenser (FRD, Aurora Discovery, San Diego, CA). The plates were incubated at room temperature for 2 h, then fluorescence intensities were measured using an Envision plate reader (PerkinElmer, Shelton, CT) at Excitation 405nm, Emission 460nm and 530nm. The % activity was determined from the ratio of 460nm/530nm. For cell viability readout that measures cytotoxicity, 4 uL /well of CellTiter-Glo reagent was added into the assay plates using Bioraptr FRD. After 30 min incubation at room temperature, the luminescence intensity in the assay plates was measured using a ViewLux (PerkinElmer, Shelton, CT) plate reader.
row,Structure (SMILES),Potency
1,COc1cc(/C=C/C(N)=O)cc(OC)c1OC,inactive
2,CC1CC(=O)NN=C1c1ccc(NCC(C)(C)NCC(O)COc2cc(Cl)ccc2C#N)cc1 (stereo not given),inactive
3,CCCCCCCCCCCC(C)=O,inactive
4,OC1CCCC1,inactive
5,O=C(COCCOCCOCC(=O)Nc1c(I)cc(I)c(C(=O)O)c1I)Nc1c(I)cc(I)c(C(=O)O)c1I,inactive
6,O=C(O)C(=O)Nc1cccc(-c2nn[nH]n2)c1,inactive
7,CN(C)CCOc1ccccc1Cc1ccccc1,inactive
8,CC12CC3CC(C)(C1)CC(N)(C3)C2,inactive
9,CCCC[P+](CCCC)(CCCC)CCCC,inactive
10,CO/N=C(\C(=O)N[C@@H]1C(=O)N2C(C(=O)O)=C(CSc3nc(=O)c(O)nn3C)CS[C@H]12)c1csc(N)n1,inactive
11,COC(=O)NCCC[Si](OC)(OC)OC,inactive
12,CC(C)(C)C(=O)CCc1ccc(Cl)cc1,inactive
13,CC1=C(C(=O)O)N2C(=O)[C@@H](NC(=O)[C@H](N)c3ccc(O)cc3)[C@H]2SC1,inactive
14,CC(=O)c1cnccn1,inactive
15,CC(=O)Nc1ccn(C2COC(COC(=O)c3ccccc3)O2)c(=O)n1 (stereo not given),inactive
16,N=C(N)c1ccccc1,inactive
17,Nc1nc(=S)c2[nH]cnc2[nH]1,inactive
18,COC(Cc1ccccc1)OC,inactive
19,CC(=C(CCOC(=O)C(C)C)SSC(CCOC(=O)C(C)C)=C(C)N(C=O)Cc1cnc(C)nc1N)N(C=O)Cc1cnc(C)nc1N,inactive
20,CC1(C)O[C@@H]2C[C@H]3[C@@H]4C[C@H](F)C5=CC(=O)CC[C@]5(C)[C@H]4[C@@H](O)C[C@]3(C)[C@]2(C(=O)CO)O1,inactive

row,Structure (SMILES),Potency
1,CCN(CC)C(=S)SSC(=S)N(CC)CC,inactive
2,CN1CCN(CCCN2c3ccccc3Sc3ccc(Cl)cc32)CC1,inactive
3,C[C@]12CCC(=O)C=C1CC[C@@H]1[C@@H]2[C@@H](O)C[C@@]2(C)[C@H]1CC[C@]2(O)C(=O)CO,inactive
4,ClC/C=C/CCl,inactive
5,CC(O)C#CC(C)O (stereo not given),inactive
6,O=C(O)CONC(=O)c1ccccc1,inactive
7,NS(=O)(=O)c1cc2c(cc1C(F)(F)F)NC(Cc1ccccc1)NS2(=O)=O (stereo not given),inactive
8,CC(=O)OC/C=C(\C)CCC=C(C)C,inactive
9,CC(C)(C)c1ccc(C(=O)CCCCl)cc1,inactive
10,Nc1ccn(C2CO[C@H](CO)O2)c(=O)n1 (stereo not given in full),inactive
11,CCCCCCCCC(C)=O,inactive
12,NCCN,inactive
13,C[N+](C)(C)CCOC(N)=O,inactive
14,CCOC(=O)c1ccc(N(C)C)cc1,inactive
15,C=C(C)C1CC=C(C)CC1 (stereo not given),inactive
16,CCN(CC)CCNC(=O)c1ccc(NC(C)=O)cc1,inactive
17,c1cc[c]([Bi]([c]2ccccc2)[c]2ccccc2)cc1,inactive
18,CCc1c(C(=O)O)c(=O)cnn1-c1ccc(Cl)cc1,inactive
19,CCCCCCCCC(=O)Cl,inactive
20,COC(=O)C1=C(C)NC(C)=C(C(=O)OCC(C)C)C1c1ccccc1[N+](=O)[O-] (stereo not given),inactive
